Compound activity: PubChem BioAssay, several laboratories
This is a sample that favours compounds with a hit; in the whole collection about 27% have one here.
CYP2C9 activ: activators of human CYP2C9. P11712. recombinant CYP2C9, luciferin-H conversion, luminescence; active compounds read high; factor 1 = untreated enzyme, 0 = blocked. activation factor at 5 µM. actives 1.4% (n = 96,000);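 active means activation factor of 2 or more for CYP2C9 at a 5 µM dose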
CYP2C19 act: increases human CYP2C19 enzyme activity; P33261; recombinant CYP2C19, luciferin-H EGE luminescence; active compounds read high; 0 = fully inhibited enzyme, 1 = untreated enzyme; activation factor at 5 µM; 96,000 tested, under 10 active; AID 1025;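 active means activation factor of at least 2 at 5 µM in the primary screen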
sEH activator: activators of human soluble epoxide hydrolase. P34913. purified human sEH enzymatic activity, activator screen. activation, % at 2 µM. actives 0.04% (n = 91,000); in the data active means activation above about 37%
Target sequence (P34913 whole entry, looked up): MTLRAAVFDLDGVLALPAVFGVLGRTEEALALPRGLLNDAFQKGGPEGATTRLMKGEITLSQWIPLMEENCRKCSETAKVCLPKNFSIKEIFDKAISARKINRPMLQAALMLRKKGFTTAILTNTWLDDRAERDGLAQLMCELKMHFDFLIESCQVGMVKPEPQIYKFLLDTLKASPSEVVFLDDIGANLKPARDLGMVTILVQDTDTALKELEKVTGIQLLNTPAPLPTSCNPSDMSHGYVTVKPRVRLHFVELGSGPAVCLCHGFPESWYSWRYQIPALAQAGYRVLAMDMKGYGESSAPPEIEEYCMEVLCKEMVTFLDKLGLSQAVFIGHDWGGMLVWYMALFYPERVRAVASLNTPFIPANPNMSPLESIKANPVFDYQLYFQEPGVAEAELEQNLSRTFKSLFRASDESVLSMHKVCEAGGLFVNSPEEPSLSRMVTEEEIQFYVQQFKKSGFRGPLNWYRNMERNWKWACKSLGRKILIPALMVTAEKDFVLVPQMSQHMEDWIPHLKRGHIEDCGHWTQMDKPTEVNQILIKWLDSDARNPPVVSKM
CYP2C9 inh: blocks human cytochrome P450 2C9. AID 777. CYP2C9 Supersomes, luciferin-H conversion, luminescence. inhibition, % at 5 µM. actives 20% (n = 96,000). P11712;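 active means blocking of liver enzyme CYP2C9 beyond about 50% at 5 µM, limit read from the data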
sEH inh: blocks human soluble epoxide hydrolase activity; actives 0.34% (n = 91,000); P34913; recombinant human sEH enzymatic activity assay; inhibition, % at 2 µM; AID 707; in the data active means inhibition above about 80%
CYP2C19 inhib: inhibitors of human CYP2C19. CYP2C19 Supersomes, luciferin-H EGE luminescence, 30 min. inhibition, % at 5 µM. actives 21% (n = 96,000);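 active means CYP2C19 inhibition above a set limit at 5 µM in the primary screen, cut at about 50% in these data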
Numbers stand for hits; – = inactive; · = no result shown.

SMILES	CYP2C9 activ	CYP2C19 act	sEH activator	CYP2C9 inh	sEH inh	CYP2C19 inhib
O=S(=O)(c1cccc(NC(=S)Nc2ccc(Br)cc2Cl)c1)N1CCOCC1	–	–	–	–	–	–
Clc1ccccc1-c1nc(-c2cccnc2)no1	–	–	–	–	–	–
CC1(C)NC(=O)N(CCOc2cccc(Cl)c2Cl)C1=O	–	–	–	–	–	87
O=C(CN1CCOCC1)Nc1nc2ccc(Br)cc2s1	–	–	–	65	–	–
COc1cc(NC(=O)c2cc(C3CC3)on2)c(OC)cc1Cl	–	–	–	–	–	–
COc1ccccc1CN(Cc1nc2ccccc2c(=O)[nH]1)C(=O)Nc1cccc(C)c1	–	–	–	57	–	67
CCCOc1ccc(-c2nnc(-c3ccncc3)o2)cc1	–	–	·	89	·	99
COc1nc(N)c(S(=O)(=O)c2ccccc2)cc1C#N	2.4	–	–	–	–	–
CCOC(=O)CCC(NC(=O)c1ccc(NCN2C(=O)c3ccccc3C2=O)cc1)C(=O)OCC (centres undefined)	–	–	–	55.2	–	–
CN(C)S(=O)(=O)c1ccc2c(c1)nc(CCC(=O)NCC1CCCCC1)n2C	–	–	–	–	–	–
CC1=C(C(=O)N2CCOCC2)C(c2ccsc2)C2=C(CCCC2=O)N1 (centres undefined)	–	–	–	–	–	–
CCCCN1c2ccccc2N(CCCO)c2cc(C)nnc21	–	–	–	64.6	–	–
CCc1ccc(S(=O)(=O)NCCc2cn3ccsc3n2)s1	–	–	–	–	–	68.5
Cc1occc1-c1nnc(SCC(=O)Nc2nc3ccccc3s2)o1	–	–	–	75	–	79
CCn1ncc(C2=NOC(C(=O)Nc3ccc(C)cc3)C2)c1C (centres undefined)	–	–	–	–	–	–
CC1=C(C(=O)OC(C)C)C(c2cccs2)N2C(=O)C(C)SC2=N1 (centres undefined)	–	–	–	–	–	64.6
CCN(CC)CCNC(=O)C(C)c1nn(C)c(=O)c2ccccc12 (centres undefined)	–	·	·	–	·	·
c1ccc(Oc2cc(-c3ccccc3)ncn2)cc1	–	–	–	–	–	66
Cc1ccc2[nH]c3c(=O)n(CCCN4CCOCC4)cnc3c2c1	–	–	–	–	–	68.2
CSc1nnc2c3c4c(sc3c(=O)n(-c3ccccc3)n12)CC(C)(C)OC4	–	–	–	–	–	–
CCc1ccc(NC(=O)c2cc(-c3ccc(OC)cc3)on2)cc1	–	–	–	–	–	–
Cc1cc2cc(CN(Cc3nnnn3C3CCCCC3)CC3CCCO3)c(=O)[nH]c2cc1C (centres undefined)	–	–	–	–	–	69
Cc1cc2cc(CNC(=O)CC(C)C)ccc2n1C	–	–	·	–	·	–
Cc1cc2cc(C(c3nnnn3Cc3ccccc3)N3CCc4ccccc43)c(=O)[nH]c2cc1C (centres undefined)	–	–	–	68	–	–
COc1ccc(NC(=O)CSc2nnc(Cc3cccn3C)n2-c2ccc(OC)cc2)cc1	–	–	·	59.0	·	–
SMILES	CYP2C9 activ	CYP2C19 act	sEH activator	CYP2C9 inh	sEH inh	CYP2C19 inhib
COc1ccc(S(=O)(=O)N(Cc2cc3ccc(OC)cc3[nH]c2=O)CC2COCCO2)cc1 (centres undefined)	–	–	–	74.8	–	–
CCCOc1cccc(CN2CCCCC2c2cccnc2)c1 (centres undefined)	–	–	–	83	–	92
CCn1c(CSc2nc3ccccc3s2)nnc1SCC(=O)NCC(=O)OC	–	–	–	–	–	–
C=CCn1c(SCC(O)Cn2c3ccccc3c3ccccc32)nnc1-c1ccco1 (centres undefined)	–	–	–	90.1	–	97.7
COC(=O)c1ccc(OC)c(CSc2nnc(COc3ccc(Cl)cc3)o2)c1	–	–	–	88	–	76
Cc1nc2ccccc2nc1OCC(=O)N1CCN(c2ccccc2)CC1	–	–	–	–	–	–
CCOC(=O)C(NC(=O)c1ccc(F)cc1)(Nc1nnc(C)s1)C(F)(F)F (centres undefined)	–	–	·	–	·	–
CCOc1ccc(NC(=O)CN(c2cccc(C(F)(F)F)c2)S(C)(=O)=O)cc1	–	–	–	72.1	–	84.7
CCN1CCN(Cc2nc3c(c(=O)n(C)c(=O)n3C)n2Cc2cccc3ccccc23)CC1	–	–	–	–	–	–
COc1ccc(OC)c(C2CC(=O)C(C)C(c3cc(OC)ccc3OC)N2)c1 (centres undefined)	–	–	–	76	–	–
CCOC(=O)c1c(C)[nH]c(C)c1C(=O)CSc1ncccn1	–	–	–	–	–	58.9
CC1(C)CC2CC(C)(CN2S(=O)(=O)c2ccc(N)cc2)C1 (centres undefined)	–	–	–	–	–	74
OC(c1cccs1)(c1cccs1)C1C[N+]2(CF)CCC1CC2 (centres undefined)	–	–	–	–	–	–
CCOc1cc(C(=O)OCC(=O)Nc2cc(C)on2)cc(OCC)c1OCC	–	–	–	–	–	–
N=c1sccn1CC(=O)Nc1ccccc1-c1ccccc1	–	–	·	–	·	–
O=C(CCN1CCN(Cc2ccccc2)CC1)Nc1cccc(Cl)c1	–	–	–	54.1	–	–
O=C(c1ccc(Cn2c(=O)[nH]c3ccccc3c2=O)cc1)N1CCN(c2ccc(F)cc2)CC1	–	–	–	62	–	88
CCn1c(C)[n+](CC(O)COCC2CC=CCC2)c2ccccc21 (centres undefined)	–	–	–	–	–	–
O=C(Nc1ccc2c(c1)OCO2)c1ccc(Br)o1	–	–	–	59.7	–	85.2
COc1cc(NS(=O)(=O)c2cccc3nsnc23)cc(OC)c1	–	–	–	–	–	93
CN1c2ccccc2C(O)=C(C(=S)Nc2ccc(F)c(Cl)c2)S1(=O)=O	–	–	–	96	–	–
O=C(NCC(c1cccnc1)N1CCN(c2ccc(F)cc2)CC1)OCc1ccccc1 (centres undefined)	–	–	–	82	–	85
CCOC(=O)C1CCN(Cc2ccc(OC)cc2OC)CC1	–	–	·	–	·	–
CC1CCCN(S(=O)(=O)c2ccc(C(=O)Nc3nnc(-c4ccccc4Cl)o3)cc2)C1 (centres undefined)	–	–	–	–	82.5	–
COc1ccc(C2(O)CCN(Cc3nnnn3Cc3ccc(F)cc3)CC2)cc1	–	–	–	–	–	–
SMILES	CYP2C9 activ	CYP2C19 act	sEH activator	CYP2C9 inh	sEH inh	CYP2C19 inhib
NS(=O)(=O)c1ccc(NC(=O)N2c3ccccc3Sc3ccccc32)cc1	–	–	–	–	–	–
CCOc1ccc(CNc2ncnc(N)n2)cc1	–	–	–	–	–	–
COc1ccc(NC(=O)CN(C)C(=O)c2ccc(C)s2)cc1	–	–	–	–	–	–
COC(=O)c1cc(OC)c(OC)cc1NC(=O)c1ccc(OC)cc1	–	–	–	–	–	–
Cc1ccc(NCc2nnc(SCCN3CCCCC3)n2CC2CCCO2)c(C)c1 (centres undefined)	–	–	–	–	–	–
COc1ccc(OCCNS(=O)(=O)c2ccc3oc4ccccc4c3c2)cc1	–	–	–	–	–	–
CCCCCC(=O)N1CCN(CCN=CC2=C(O)CC(c3ccc(OC)c(OC)c3)CC2=O)CC1 (centres undefined)	–	–	–	64	–	–
COc1cc(OC)cc(-n2nnnc2SCC(=O)NC2CCCC2)c1	3.1	–	–	–	–	–
NC(=O)C1CCN(CCC(=O)Nc2ccc3c(c2)CCC3)CC1	·	·	–	·	–	·
